# Source: PubChem BioAssay (Tox21)
# A number with no mark means an inactive call. Results filed as inconclusive are left out. Where a call stands in place of a potency, no number is given. Active and inactive are the calls of the source. Unless noted, calls come from the whole dose curve.
# Assays:
# [1] = Nuclear factor erythroid 2-related factor 2/antioxidant responsive element (Nrf2/ARE) small molecule agonists: qHTS cell viability counter screen in human keratinocytes (AID 1919968; active = well fitted curve in the direction sought with a large enough effect in the repeat runs; an effect the other way counts as inactive or inconclusive; note: nearly all actives have a fitted effect of over 55% in size)
# How it was run: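 HaCaT ARE reporter line, 1,500 cells/well; 5 h settle, 37 C/5% CO2; cpd in DMSO pinned; 23 h exposure; CellTiter-Fluor, 1 h; fluorescence.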
# [2] = Nuclear factor erythroid 2-related factor 2/antioxidant responsive element (Nrf2/ARE) small molecule agonists: luciferase reporter gene qHTS assay in human keratinocytes (AID 1919969); note: nearly all actives have a fitted effect of over 35% in size; note: potency is the fitted concentration of half-maximal effect
# [3] = target: Gonadotropin-releasing hormone receptor (Homo sapiens) (UniProt P30968); assay: Human gonadotropin-releasing hormone receptor (GnRHR) small molecule agonists, calcium flux assay in GnRHR-HEK293 cells (AID 1920063); note: nearly all actives have a fitted effect of over 35% in size
# Chain of Gonadotropin-releasing hormone receptor (Homo sapiens) (P30968 whole entry, looked up): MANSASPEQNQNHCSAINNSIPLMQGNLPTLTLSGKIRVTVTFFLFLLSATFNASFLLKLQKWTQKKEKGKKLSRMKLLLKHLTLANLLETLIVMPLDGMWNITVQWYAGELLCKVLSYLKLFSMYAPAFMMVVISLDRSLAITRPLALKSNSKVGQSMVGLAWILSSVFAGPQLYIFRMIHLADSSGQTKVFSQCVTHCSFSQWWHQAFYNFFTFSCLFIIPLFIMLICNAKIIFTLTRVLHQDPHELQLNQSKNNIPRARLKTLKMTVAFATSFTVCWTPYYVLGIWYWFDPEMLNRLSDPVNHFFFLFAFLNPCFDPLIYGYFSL
# How it was run: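 GnRHR-HEK293, 1500 cells/well, 18 h 37 C/5% CO2; Ca dye 1 h 37 C; cpd pinned (DMSO), agonist mode; kinetic FL 480/540, 3 min, 1 s reads; 15 conc, n=3.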
# [4] = target: KiSS-1 receptor (Homo sapiens) (UniProt Q969F8); assay: Human kisspeptin (KISS1R) small molecule agonists, calcium flux assay in KISS1R-HEK293 cells (AID 1920064; active = well fitted curve in the direction sought with a large enough effect in the repeat runs; an effect the other way counts as inactive or inconclusive)
# Chain of KiSS-1 receptor (Homo sapiens) (Q969F8 whole entry, looked up): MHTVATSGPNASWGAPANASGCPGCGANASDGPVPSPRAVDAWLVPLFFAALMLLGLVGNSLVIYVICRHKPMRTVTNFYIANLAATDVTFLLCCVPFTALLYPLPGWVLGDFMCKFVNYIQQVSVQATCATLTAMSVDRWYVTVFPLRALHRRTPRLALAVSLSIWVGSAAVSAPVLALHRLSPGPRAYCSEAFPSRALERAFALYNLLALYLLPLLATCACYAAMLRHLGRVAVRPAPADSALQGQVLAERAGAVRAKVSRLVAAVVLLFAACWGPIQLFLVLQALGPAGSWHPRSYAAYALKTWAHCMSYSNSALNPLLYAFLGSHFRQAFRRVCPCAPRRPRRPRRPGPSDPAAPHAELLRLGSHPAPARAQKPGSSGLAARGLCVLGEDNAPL
# How it was run: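 Stable human KISS1R HEK293 line; 18 h plating, 37 C/5% CO2; calcium dye 1 h 37 C; compound pin transfer; kinetic fluorescence Ex/Em 480/540, 3 min.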
# [5] = G protein-coupled receptor (GPCR) small molecule agonists, calcium flux assay: HEK293 wild type cell line counter screen (AID 1920065)
# How it was run: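 Kinetic fluorescence at Ex/Em 480/540, recorded every second over 3 min, served as the read-out after compound addition. Each compound was tested at 15 concentrations in triplicate on cells pre-loaded with calcium dye for 1 h.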
# [6] = p53 small molecule agonists, cell-based qHTS assay with rat liver microsomes (AID 1963578)
# How it was run: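 Metabolic activation by rat liver microsomes and NADPH, each 0.5 mg/mL final, added right after compounds to p53RE-bla reporter cells (4,000/well, plated 5 h earlier). 16 h at 37 C, then LiveBLAzer substrate for 2 h at room temperature in the dark; fluorescence read-out.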
# [7] = p53 small molecule agonists, cell-based qHTS assay with human liver microsomes: qHTS cell viability counter screen (AID 1963579); note: nearly all actives have a fitted effect of over 45% in size
# How it was run: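 Metabolic activation used human liver microsomes and NADPH, both 0.5 mg/mL final, over 16 hours at 37 C on p53RE-bla cells (4,000/well). Cytotoxicity measured by CellTiter-Glo luminescence, 30 min at room temperature.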
# [8] = p53 small molecule agonists, cell-based qHTS assay with rat liver microsomes: qHTS cell viability counter screen (AID 1963580); note: nearly all actives have a fitted effect of over 45% in size
# How it was run: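 Intracellular ATP, by CellTiter-Glo luminescence, defines viability. HCT-116 p53RE-bla cells, 4,000 per well, were compound-treated in the presence of rat liver microsomes and NADPH for 16 h at 37 C.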
# [9] = p53 small molecule agonists, cell-based qHTS assay: qHTS cell viability counter screen (AID 1963581); note: nearly all actives have a fitted effect of over 45% in size
# How it was run: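 HCT-116 p53RE-bla cells, 4,000/well, plated 5 h before compound pin transfer; 16 h at 37 C; bla substrate 2 h RT; then CellTiter-Glo, 30 min RT, luminescence.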
# [10] = p53 small molecule agonists, cell-based qHTS assay (AID 1963582; active = well fitted activation curve with a large enough effect in the signal ratio in the repeat runs, not every such curve was filed as active; the % refers to the signal ratio)
# How it was run: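 Reporter line: p53RE-bla. Pre-incubation 5 h, 37 C, 5% CO2; compound (DMSO, pin tool) 16 h, 37 C; B/G FRET substrate 2 h RT; fluorescence intensity read.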
# [11] = target: 5-hydroxytryptamine receptor 2A (Homo sapiens) (UniProt P28223); assay: 5-hydroxytryptamine receptor 2A (HTR2A) small molecule antagonists, cell-based qHTS assay (AID 1963586); note: nearly all actives have a fitted effect of over 45% in size
# Chain of 5-hydroxytryptamine receptor 2A (Homo sapiens) (P28223 whole entry, looked up): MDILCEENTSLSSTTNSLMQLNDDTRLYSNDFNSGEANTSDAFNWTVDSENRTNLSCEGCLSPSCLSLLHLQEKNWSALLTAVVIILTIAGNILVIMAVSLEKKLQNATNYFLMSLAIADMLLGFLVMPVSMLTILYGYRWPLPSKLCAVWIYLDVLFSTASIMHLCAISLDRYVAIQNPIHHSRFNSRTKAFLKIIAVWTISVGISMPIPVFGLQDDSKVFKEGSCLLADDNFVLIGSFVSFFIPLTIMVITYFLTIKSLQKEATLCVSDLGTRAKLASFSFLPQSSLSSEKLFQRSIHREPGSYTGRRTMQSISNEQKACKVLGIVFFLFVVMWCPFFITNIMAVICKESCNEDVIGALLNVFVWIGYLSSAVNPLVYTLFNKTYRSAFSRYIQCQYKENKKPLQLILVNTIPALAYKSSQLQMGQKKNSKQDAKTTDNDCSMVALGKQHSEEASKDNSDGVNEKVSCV
# How it was run: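 Antagonist-mode intracellular calcium assay: DOI (4 nM) added after 5 min compound pre-incubation at room temperature to dye-loaded HTR2A-CHO cells. Fluorescence followed for 3 min, sampled every second.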
# [12] = target: 5-hydroxytryptamine receptor 2A (Homo sapiens) (UniProt P28223); assay: 5-hydroxytryptamine receptor 2A (HTR2A) small molecule agonists, cell-based qHTS assay (AID 1963587); note: nearly all actives have a fitted effect of over 30% in size
# How it was run: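 Kinetic calcium-flux fluorescence (2 min, 1 sec intervals) after compound addition in agonist mode. HTR2A-CHO cells were cultured 18 h, then dye-loaded 1 h at 37 C.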
# [13] = target: Muscarinic acetylcholine receptor M1 (Homo sapiens) (UniProt P11229); assay: Cholinergic receptor muscarinic 1 (CHRM1) small molecule antagonists, cell-based qHTS assay (AID 1963588); note: nearly all actives have a fitted effect of over 40% in size
# Chain of Muscarinic acetylcholine receptor M1 (Homo sapiens) (P11229 whole entry, looked up): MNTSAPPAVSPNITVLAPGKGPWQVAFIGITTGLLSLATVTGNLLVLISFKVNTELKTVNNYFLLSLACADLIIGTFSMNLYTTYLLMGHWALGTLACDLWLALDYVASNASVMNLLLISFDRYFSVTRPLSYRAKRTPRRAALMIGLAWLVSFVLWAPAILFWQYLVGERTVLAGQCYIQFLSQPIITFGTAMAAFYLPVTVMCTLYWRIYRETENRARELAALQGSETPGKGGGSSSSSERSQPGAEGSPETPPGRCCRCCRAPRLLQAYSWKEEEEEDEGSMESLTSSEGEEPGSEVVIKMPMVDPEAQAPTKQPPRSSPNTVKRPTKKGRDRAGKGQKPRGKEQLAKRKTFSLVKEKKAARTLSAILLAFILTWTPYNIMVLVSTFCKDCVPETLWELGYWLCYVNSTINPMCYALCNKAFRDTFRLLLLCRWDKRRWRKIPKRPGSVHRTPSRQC
# How it was run: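 CHRM1-CHO calcium-flux assay, antagonist mode. Cells were seeded 18 h, dye-loaded 1 h at 37 C and given compound for 5 min at RT, then acetylcholine was added at 50nM. FDSS fluorescence was read 3 min; 15 concentrations, three runs.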
# [14] = target: Muscarinic acetylcholine receptor M1 (Homo sapiens) (UniProt P11229); assay: Cholinergic receptor muscarinic 1 (CHRM1) small molecule agonists, cell-based qHTS assay (AID 1963589); note: nearly all actives have a fitted effect of over 35% in size
# How it was run: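 Human M1 in stable CHO line; 18 h plating, 1 h dye load 37 C; cpd added (agonist mode); Ca2+ fluorescence kinetic read, 1 s intervals; 15 conc, 3 runs.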
# [15] = cAMP Responsive Elements (CRE) small molecule agonists, cell-based qHTS assay (AID 1963590)
# How it was run: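 HEK 293T CRE-bla, 2,000 cells/well, 18 h preincubation 37 C/5% CO2; cpds (DMSO) pinned, 3 h; LiveBLAzer B/G FRET substrate, 2 h RT.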
# [16] = target: Beta-2 adrenergic receptor (Homo sapiens) (UniProt P07550); assay: Adrenergic beta2 receptor (ADRB2) small molecule antagonists, cell-based qHTS assay (AID 1963592); note: series mostly up to about 92 µM; nearly all actives have a fitted effect of over 50% in size
# Chain of Beta-2 adrenergic receptor (Homo sapiens) (P07550 whole entry, looked up): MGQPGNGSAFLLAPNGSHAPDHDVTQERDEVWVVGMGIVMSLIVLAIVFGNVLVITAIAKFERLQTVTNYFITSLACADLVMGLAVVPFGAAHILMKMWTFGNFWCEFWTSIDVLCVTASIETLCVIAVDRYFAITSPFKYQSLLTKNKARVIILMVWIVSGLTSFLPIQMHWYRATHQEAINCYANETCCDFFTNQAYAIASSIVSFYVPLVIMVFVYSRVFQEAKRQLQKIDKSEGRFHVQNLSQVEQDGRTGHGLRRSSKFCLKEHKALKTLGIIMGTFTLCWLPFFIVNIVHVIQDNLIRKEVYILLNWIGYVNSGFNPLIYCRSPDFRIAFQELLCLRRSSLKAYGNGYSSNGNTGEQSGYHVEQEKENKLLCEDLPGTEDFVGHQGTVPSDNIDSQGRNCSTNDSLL
# How it was run: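 Cells (CHO, stable ADRB2 overexpression) incubated 18-20hr at 37C; compounds added from DMSO; agonist mix (1nM isoproterenol, 100uM IBMX, 25uM Ro-20-1724) added; 0.5hr RT; d2-cAMP and anti-cAMP-cryptate added; 1hr RT; 665/615 nm read.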
# [17] = target: D(2) dopamine receptor (Homo sapiens) (UniProt P14416); assay: Dopamine D2 receptor (DRD2) small molecule agonists, cell-based qHTS assay (AID 1963594); note: nearly all actives have a fitted effect of over 35% in size
# Chain of D(2) dopamine receptor (Homo sapiens) (P14416 whole entry, looked up): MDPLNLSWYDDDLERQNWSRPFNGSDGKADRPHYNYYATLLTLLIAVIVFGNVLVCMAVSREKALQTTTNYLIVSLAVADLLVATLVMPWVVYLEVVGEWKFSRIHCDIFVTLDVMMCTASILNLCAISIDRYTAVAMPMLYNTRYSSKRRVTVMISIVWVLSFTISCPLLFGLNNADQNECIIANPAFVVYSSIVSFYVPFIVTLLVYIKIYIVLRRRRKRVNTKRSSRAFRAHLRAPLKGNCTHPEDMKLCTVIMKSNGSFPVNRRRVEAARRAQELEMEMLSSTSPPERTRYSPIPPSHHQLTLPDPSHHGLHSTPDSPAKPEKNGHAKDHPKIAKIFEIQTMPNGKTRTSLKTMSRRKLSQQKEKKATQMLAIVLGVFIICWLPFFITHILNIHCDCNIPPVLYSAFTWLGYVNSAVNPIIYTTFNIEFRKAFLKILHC
# How it was run: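 cAMP accumulation in DRD2-HEK293 cells measured by HTRF after 1 h detection; compounds added 10 min before NKH477 (200nM […]) forskolin-analogue stimulation, 30 min at room temperature, with Ro20-1724 present at 0.1 mM final.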
# [18] = target: D(2) dopamine receptor (Homo sapiens) (UniProt P14416); assay: Dopamine D2 receptor (DRD2) small molecule antagonists, cell-based qHTS assay (AID 1963595; active = well fitted inhibition curve with a large enough effect in the signal ratio in the repeat runs, with a control signal flat; the % refers to the signal ratio)
# How it was run: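 Readout: HTRF cAMP, cAMP-d2 competing with cellular cAMP for anti-cAMP cryptate, read after 1 h. Cells: DRD2-HEK293. Conditions: 0.1 mM Ro20-1724, 12 nM quinpirole, 200 nM NKH477, 30 min RT.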
# [19] = cAMP Responsive Elements (CRE) small molecule antagonists, cell-based qHTS assay (AID 1963591; active = well fitted inhibition curve with a large enough effect in the signal ratio in the repeat runs, not every such curve was filed as active; the % refers to the signal ratio)
# How it was run: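 Beta-lactamase reporter read by FRET substrate (LiveBLAzer B/G) after 2 h at room temperature. CRE-bla HEK293T cells had received compound plus 0.25 uM (final) NKH477 for 3 h at 37 °C.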
Compound,Potency [1],Potency [2],Potency [3],Potency [4],Potency [5],Potency [6],Potency [7],Potency [8],Potency [9],Potency [10],Potency [11],Potency [12],Potency [13],Potency [14],Potency [15],Potency [16],Potency [17],Potency [18],Potency [19]
CC(C)N(C(=O)COc1nnc(C(F)(F)F)s1)c1ccc(F)cc1,inactive,inactive,inactive,inactive,inactive,inactive,inactive,inactive,inactive,inactive,inactive,inactive,inactive,inactive,inactive,inactive,inactive,inactive,
O=CCCl,inactive,inactive,inactive,inactive,inactive,inactive,inactive,inactive,inactive,inactive,,,inactive,inactive,,inactive,,inactive,inactive
O=C1OC(c2ccc(O)c(S(=O)(=O)O)c2)(c2ccc(O)c(S(=O)(=O)O)c2)c2c(Br)c(Br)c(Br)c(Br)c21,inactive,8.41 µM (active),inactive,inactive,inactive,inactive,inactive,inactive,inactive,inactive,inactive,inactive,inactive,inactive,inactive,inactive,,inactive,inactive
Oc1ccc(Cl)c(Cl)c1Cl,inactive,inactive,inactive,inactive,inactive,inactive,inactive,inactive,inactive,inactive,inactive,inactive,,inactive,,inactive,inactive,inactive,inactive
C[C@]12C=CC(=O)C=C1CC[C@@H]1[C@@H]2CC[C@@]2(C)[C@H]1CC[C@]2(C)O,inactive,inactive,inactive,inactive,inactive,inactive,inactive,inactive,,inactive,inactive,,inactive,inactive,,inactive,inactive,inactive,
CCN(CC)C(=O)N[C@@H]1C=C2c3cccc4[nH]cc(c34)C[C@@H]2N(C)C1,inactive,inactive,inactive,inactive,inactive,inactive,inactive,inactive,,inactive,,,,,inactive,,,inactive,inactive
COc1ccc([N+](=O)[O-])cc1O,inactive,inactive,inactive,inactive,inactive,inactive,inactive,inactive,inactive,inactive,inactive,inactive,inactive,inactive,inactive,inactive,inactive,inactive,
